Results reported in article PMC5540273 (PLoS ONE, 2017).

Columns and labels:
Details in all cases: concentration: 1 μM, replicates: in singlicate; n = 1
MEK1 = tested on: T1, MEK1
T1 construct: gene MAP2K1

MEK2 = tested on: T2, MEK2
T2 construct: gene MAP2K2

MEK3 = tested on: T3, MEK3
T3 construct: gene MAP2K3

MEK4 = tested on: T4, MEK4
T4 construct: gene MAP2K4

MEK5 = tested on: T5, MEK5
T5 construct: gene MAP2K5

MEK6 = tested on: T6, MEK6
T6 construct: gene MAP2K6

MELK = tested on: MELK
MERTK = tested on: MERTK
MET = tested on: MET
MINK = tested on: T7, MINK
T7 construct: gene MINK1

MKK7 = tested on: MKK7
MKNK1 = tested on: MKNK1
MKNK2 = tested on: MKNK2
MLCK = tested on: T8, MLCK
T8 construct: gene MYLK3

MLK1 = tested on: T9, MLK1
T9 construct: gene MAP3K9

MLK2 = tested on: MLK2
MLK3 = tested on: MLK3
MRCKA = tested on: MRCKA
MRCKB = tested on: T10, MRCKB
T10 construct: gene CDC42BPB

MST1R = tested on: MST1R
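Note: KINOMEscan kinase panel screen.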

| SMILES | %Inh (MEK1) [%] | %Inh (MEK2) [%] | %Inh (MEK3) [%] | %Inh (MEK4) [%] | %Inh (MEK5) [%] | %Inh (MEK6) [%] | %Inh (MELK) [%] | %Inh (MERTK) [%] | %Inh (MET) [%] | %Inh (MINK) [%] | %Inh (MKK7) [%] | %Inh (MKNK1) [%] | %Inh (MKNK2) [%] | %Inh (MLCK) [%] | %Inh (MLK1) [%] | %Inh (MLK2) [%] | %Inh (MLK3) [%] | %Inh (MRCKA) [%] | %Inh (MRCKB) [%] | %Inh (MST1R) [%] |
| --- | --- | --- | --- | --- | --- | --- | --- | --- | --- | --- | --- | --- | --- | --- | --- | --- | --- | --- | --- | --- |
| Cl.Nc1ncnc2occ(-c3ccc(NC(=O)Nc4cc(C(F)(F)F)ccc4F)cc3)c12 [SB-707548] | 15 | 57 | 0 | 23 | 91.4 | 10 | 33 | 98.3 | 17 | 62 | 22 | 56 | 98 | 44 | 40 | 65 | 65 | 11 | 0 | 28 |
| N#Cc1c(N2CCOCC2)sc(-c2ccn[nH]2)c1-c1ccc(Cl)cc1 | 5 | 9 | 12 | 0 | 29 | 0 | 0 | 0 | 0 | 12 | 20 | 26 | 0 | 0 | 0 | 5 | 22 | 0 | 0 | 1 |
| Cc1cccc(-c2nc(Nc3ccc4ncsc4c3)c3ccccc3n2)n1 [GW867588] | 2 | 3 | 3 | 0 | 12 | 0 | 5 | 0 | 0 | 0 | 0 | 16 | 0 | 0 | 7 | 20 | 1 | 2 | 33 | 0 |
| COc1ccc(Nc2ncc(C#N)c(Nc3ccccc3C(N)=O)n2)cc1N1CCN(C)CC1.Cl [GSK1558669] | 85 | 92.6 | 89 | 92.5 | 100 | 79 | 100 | 100 | 92 | 98.7 | 0 | 30 | 98.2 | 99.7 | 98.7 | 100 | 100 | 44 | 87 | 86 |
| NS(=O)(=O)c1cccc(-c2ccc3nccc(-c4cccc(S(N)(=O)=O)c4)c3c2)c1 [GW867253] | 23 | 30 | 38 | 15 | 41 | 7 | 0 | 14 | 0 | 27 | 0 | 0 | 0 | 0 | 0 | 41 | 0 | 3 | 7 | 0 |
| Cc1cccc(-c2nc(-c3ccc(S(C)(=O)=O)cc3)sc2-c2ccncc2)c1 | 2 | 1 | 0 | 27 | 12 | 14 | 5 | 12 | 10 | 16 | 20 | 0 | 13 | 0 | 0 | 33 | 27 | 0 | 0 | 23 |
| NS(=O)(=O)c1cccc(-c2ccc3ncc(N4CCOCC4)nc3c2)c1 [GSK1535721] | 11 | 0 | 0 | 23 | 16 | 4 | 17 | 9 | 0 | 27 | 16 | 0 | 0 | 2 | 0 | 27 | 1 | 0 | 2 | 26 |
| Cc1ccc(NC(=O)c2ccnc(N3CCN(C)CC3)c2)cc1-c1ccc(C(=O)NCC2CC2)cc1 [GW775604] | 3 | 25 | 1 | 0 | 2 | 11 | 0 | 0 | 0 | 0 | 0 | 2 | 0 | 16 | 0 | 21 | 0 | 0 | 0 | 0 |
| CN(C1=C(c2ccccc2)C(=O)NC1=O)c1ccccc1 [SB-334860] | 0 | 0 | 7 | 14 | 34 | 0 | 24 | 0 | 0 | 23 | 47 | 5 | 8 | 0 | 0 | 0 | 19 | 18 | 0 | 12 |
